In PubChem BioAssay (NCATS):
Several values for one entry are separate records, joined by “and”; a condition that tells them apart may be missing. Equal values may be shown once. Inconclusive results are not listed. Activity calls are given as the source filed them. Calls come from the whole dose curve; as a rule, active = well fitted cell-killing curve with a large enough effect; inconclusive = small, poorly fitted or top-dose-only effect; inactive = flat fitted curve, though single readings scatter. Where a SMILES comes first, the peptide text is derived from it. Bridges are numbered along the chain shown (N, C = ends). [ ]: non-standard residue; d: D form. hArg = N=C(N)NCCCC[C@H](N)C(=O)O; Mpa = O=C(O)CCS

Assay: Cellular viability qHTS for adrenocortical cancer (ACC) cell line NCI-H295R (AID 1963990); note: nearly all actives have a fitted effect of over 60% in size;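 for activity change, negative = viability loss: 0% = DMSO only wells and -100% = full killing with cytotoxic reference compound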
Details: CellTiter-Glo ATP luminescence, 48 h; series mostly up to 46.1 µM; activity change, negative = viability loss: at the top concentration
Summary of the method: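 Compound titrations (up to 46 uM final) are applied to NCI-H295R cultures for 48 h at 37C. Viable cell number is estimated by CellTiter-Glo signal, normalised to DMSO and doxorubicin controls.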
Potency is the fitted concentration of half-maximal effect.

SMILES | activity change, negative = viability loss | Potency
CC1c2ccccc2CN1NC(=O)c1ccc(Cl)c(S(N)(=O)=O)c1 (stereo not given) | 2.36% (inactive) | 
O=C(c1ccco1)N1CCNCC1 | 6.84% (inactive) | 
CCOC(=O)C(C#N)=C(c1ccccc1)c1ccccc1 | -20.5% (inactive) | 
Fc1ccc(C(c2ccc(F)cc2)N2CCNCC2)cc1 | -11.8% (inactive) | 
CO/N=C(\C(=O)N[C@@H]1C(=O)N2C(C(=O)O)=C(CSc3nc(=O)c(O)nn3C)CS[C@H]12)c1csc(N)n1 | 10.8% (inactive) | 
NC(=O)c1ncn([C@@H]2O[C@H](CO)[C@@H](O)[C@H]2O)n1 |  | inactive
CC(=O)c1cc2ccccc2s1 | 2.53% (inactive) | 
COP(=O)(OC)OC(c1ccc(Cl)cc1)P(=O)(OC)OC (stereo not given) | -20.5% (inactive) | 
Nc1ccn([C@@H]2O[C@H](CO)[C@@H](O)C2(F)F)c(=O)n1 |  | 2.06 µM (active) and 794 nM (active)
CN[C@@H](C)C(=O)N[C@H](C(=O)N1CCC[C@H]1c1nc(C(=O)c2ccc(F)cc2)cs1)C1CCCCC1 | -3.06% (inactive) | 
CC(C)NCC(O)c1ccc2ccccc2c1 (stereo not given) | 8.42% (inactive) | 
Oc1c(Br)cc(Br)c2cccnc12 |  | 1.64 µM (active)
NC(=O)CC[C@@H]1NC(=O)[C@H](Cc2ccccc2)NC(=O)[C@H](Cc2ccc(O)cc2)NC(=O)CCSSC[C@@H](C(=O)N2CCC[C@H]2C(=O)N[C@@H](CCCN=C(N)N)C(=O)NCC(N)=O)NC(=O)[C@H](CC(N)=O)NC1=O | -4.74% (inactive) | 
Cc1ccc(S(=O)(=O)NC(=O)NC2CCCC2)cc1 | -1.91% (inactive) | 
Brc1ccccc1-c1ccccc1 | 6.96% [at 92.7 µM] (inactive) | 
C[C@H](CN1CCCC1)C(=O)c1ccc(C(F)(F)F)cc1 | -2.98% (inactive) | 
NC(=O)[C@@H]1CSSCCC(=O)N[C@@H](CCCCN=C(N)N)C(=O)NCC(=O)N[C@@H](CC(=O)O)C(=O)N[C@@H](Cc2c[nH]c3ccccc23)C(=O)N2CCC[C@H]2C(=O)N1 ([Mpa][hArg]GDWPC-NH2; disulfide 1-7) | -1.73% (inactive) | 
CC(=O)N[C@H]1[C@H]([C@H](O)[C@H](O)CO)OC(C(=O)O)=C[C@@H]1N=C(N)N | -1.92% (inactive) | 
O=C(O)[C@@H]1CSCN1 | -4.21% (inactive) | 
CCN1CC(CCN2CCOCC2)C(c2ccccc2)(c2ccccc2)C1=O (stereo not given) | -14.6% (inactive) | 
